According to PubChem BioAssay AID504853 (Southern Research Specialized Biocontainment Screening …, 2011):
Potency and affinity values are given separately. Active and inactive are the calls of the source. The rule behind the calls is not given here.

Assay: HepG2 cell cytotoxicity, dose response, cytotoxicity control, set 3 (AID 504853)
Conditions: series mostly up to 50 µM; viability: at the top concentration

Which “viability” value does the source give for `Cc1nc(SCc2ccccc2Cl)[nH]c(=O)c1C` here?
The value was 107% (inactive).

Which “viability” value does the source give for `O=c1[nH]c(SCc2ccccc2Cl)nc2c1CCCC2` here?
The value was 98.5% (inactive).

Which “viability” value does the source give for `CC1CCN(C(=O)CSc2nc3ccccc3c(=O)[nH]2)CC1` here?
The value was 99.3% (inactive).

Which “viability” value does the source give for `COC(=O)c1ccc(CNc2c(N3CCCC3)c(=O)c2=O)cc1` here?
The value was 101% (inactive).

Which “viability” value does the source give for `COc1ccc(NC(=O)CSc2nc3ccccc3c(=O)[nH]2)cc1` here?
The value was 105% (inactive).

Which “viability” value does the source give for `CC(C)CCNC(=O)CSc1nc2c(c(=O)[nH]1)CCC2` here?
The value was 88.6% (inactive).

Which “viability” value does the source give for `Cc1c[nH]c(=S)[nH]c1=O` here?
Its value is 100% (inactive).

For `Cc1nc(SCC(=O)NC2CCCC2)[nH]c(=O)c1C`, which “viability” value is on record?
Its value is 107% (inactive).

With `O=C(CSc1nc2ccccc2c(=O)[nH]1)N1CCOCC1` as the compound, how does the “viability” value read?
The value was 107% (inactive).

For `Cc1[nH]c(=S)[nH]c(=O)c1C`, which “viability” value is on record?
The value was 106% (inactive).

Which “viability” value does the source give for `O=C(CSc1ccccn1)NC1CCCCC1` here?
The value was 92.8% (inactive).

Which “viability” value does the source give for `COC(=O)C(C)Oc1ccc(Cc2ncc(C(F)(F)F)cc2Cl)cc1` (stereo unspecified) here?
Its value is 94.3% (inactive).

Which “viability” value does the source give for `O=c1[nH]c(=S)[nH]c2ccccc12` here?
Its value is 99.8% (inactive).

With `CCSc1nc2ccccc2c(=O)[nH]1` as the compound, how does the “viability” value read?
The value was 98.5% (inactive).

Which “viability” value does the source give for `O=C(CSc1nc2ccccc2c(=O)[nH]1)NC1CCCCC1` here?
The value was 107% (inactive).

Which “viability” value does the source give for `CC[N+](C)(CC)CCCCOc1ccc2c(c1)C(=O)c1cc(OCCCC[N+](C)(CC)CC)ccc1-2` here?
The value was 83.8% (inactive).

With `O=C(CSc1nc2ccccc2c(=O)[nH]1)NC1CCCC1` as the compound, how does the “viability” value read?
Its value is 98.4% (inactive).

Which “viability” value does the source give for `CN(C(=O)CSc1nc2ccccc2c(=O)[nH]1)C1CCCCC1` here?
The value was 98.8% (inactive).

With `O=C(CSc1nc2c(c(=O)[nH]1)CCC2)NC1CCCCC1` as the compound, how does the “viability” value read?
The value was 99.8% (inactive).

Which “viability” value does the source give for `Cc1cnc(SCC(=O)NC2CCCCC2)[nH]c1=O` here?
Its value is 108% (inactive).

With `Cn1c(SCC(=O)NC2CCCCC2)nc2ccccc2c1=O` as the compound, how does the “viability” value read?
Its value is 101% (inactive).
